These results are taken from PubChem BioAssay (NCI).

This is part of a sample that, as a whole, favours compounds with a hit. Of some 83,000 tested, about 20% had one in any assay.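 Each cell line was grown in a 96-well plate and treated with one concentration of compound for 48 hours. Values below 10 were considered active.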 Values without a mark were called inactive. Calls of active or inactive are those of the source.

This assay relates to T-47D breast. Nature of the assay: NCI-60 one-dose screen, 48 h (100 = growth as untreated, 0 = no growth, -100 = all killed). Particulars: 10 µM unless noted.
For the molecule `ClCCN(CCCl)C(c1ccccc1)c1ccc(Cl)cc1` (centres undefined), the growth was 103%.

For the molecule `CCCCn1cc(C(=O)/C(C#N)=C/c2cc3ccccc3nc2Cl)c2cc(OC)ccc21`, the growth is 80.4%.

`CCCCNCCc1ccccn1`: the growth was 97.2%.

Take `CC(=O)C1C(=O)N(C)C(=O)N(C)C1=O`: the growth is 106%.

With `CC1(C)N=C(N)N=C(N)N1c1cccc(C(=O)Nc2cccc(S(=O)(=O)F)c2)c1`, the growth is 84%.

In the case of `C[C@]12CC[C@@H]3C4=C(CC[C@H]3[C@@H]1CC[C@@H]2O)CC(=O)CC4`, the growth was 95.4%.

Regarding `Oc1ccccc1OB(Oc1ccccc1O)N(CCCl)CCCl`, the growth was 101%.

As for `NC(Cc1ccc2c(c1)OCO2)c1ccc2c(c1)OCO2` (centres undefined), the growth was 113%.

With `COc1ccc(-c2ccc(OC)c(OC)c2OC)cc1`, the growth is 27%.

As to `CC[C@@]1(C2O[C@@H](C3O[C@@](O)(CC)[C@H](C)C[C@@H]3C)C[C@@H]2C)CC[C@H]([C@]2(C)CCC3(C[C@H](O)[C@@H](C)[C@@H]([C@H](C)[C@@H](OC)[C@H](C)C(=O)O)O3)O2)O1` (some centres undefined), the growth is 30.2%.

`CC1(C)N=C(N)N=C(N)N1c1ccc(CCCCc2ccc(S(=O)(=O)F)cc2)c(Cl)c1`: the growth is -0.711% (active).

For `COc1ccc(C2=NN(c3ccccc3)C(c3sc(N(CCCl)CCCl)nc3Cl)C2)cc1` (centres undefined), the growth is 69.5%.

As to `N#CC1c2ccccc2C=CN1C(=O)c1ccc(N(CCCl)CCCl)cc1` (centres undefined), the growth is 65.3%.

In the case of `CSc1ccccc1NP1(=O)OCC(C)([N+](=O)[O-])CO1` (centres undefined), the growth is 96%.
